Measured values as given in PMC5540273 (PLoS ONE, 2017).

Key:
Settings in all cases: concentration: 1 μM, replicates: in singlicate; n = 1
PAK1 = tested on: PAK1
PAK2 = tested on: PAK2
PAK3 = tested on: PAK3
PAK4 = tested on: PAK4
PAK6 = tested on: PAK6
PAK7 = tested on: PAK7
PCTK1 = tested on: T1, PCTK1
T1 construct: gene CDK16

PCTK2 = tested on: T2, PCTK2
T2 construct: gene CDK17

PCTK3 = tested on: T3, PCTK3
T3 construct: gene CDK18

PDGFRA = tested on: PDGFRA
PDGFRB = tested on: PDGFRB
PDPK1 = tested on: PDPK1
PFTAIRE2 = tested on: PFTAIRE2
PFTK1 = tested on: T4, PFTK1
T4 construct: gene CDK14

PHKG1 = tested on: PHKG1
PHKG2 = tested on: PHKG2
PIK3C2B = tested on: PIK3C2B
PIK3C2G = tested on: PIK3C2G
PIK3CA = tested on: PIK3CA
PIK3CB = tested on: PIK3CB
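Further: KINOMEscan kinase panel screen.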

Compound	%Inh (PAK1) [%]	%Inh (PAK2) [%]	%Inh (PAK3) [%]	%Inh (PAK4) [%]	%Inh (PAK6) [%]	%Inh (PAK7) [%]	%Inh (PCTK1) [%]	%Inh (PCTK2) [%]	%Inh (PCTK3) [%]	%Inh (PDGFRA) [%]	%Inh (PDGFRB) [%]	%Inh (PDPK1) [%]	%Inh (PFTAIRE2) [%]	%Inh (PFTK1) [%]	%Inh (PHKG1) [%]	%Inh (PHKG2) [%]	%Inh (PIK3C2B) [%]	%Inh (PIK3C2G) [%]	%Inh (PIK3CA) [%]	%Inh (PIK3CB) [%]
O=c1cc(N2CCOCC2)nc2n(Cc3cccc(Cl)c3)ccn12 [GSK2296823]	6	10	0	0	0	53	5	0	17	0	15	0	14	18	0	0	6	0	0	98.5
Fc1cccc(COc2ccc(Nc3ncnc4nn5ccccc5c34)cc2Cl)c1 [GW689066]	15	15	8	15	0	0	0	0	0	0	13	0	4	0	2	0	0	0	0	41
CC(=O)Nc1n[nH]c2ncc(-c3ccccc3)cc12 [SB-548492]	0	32	0	4	12	0	3	7	4	51	90	0	14	12	2	0	3	23	0	0
COc1cc2ncnc(Nc3ccc(OCc4ccccc4Br)c(Cl)c3)c2cc1OC.Cl [GI261590]	14	22	38	0	0	5	0	0	0	0	0	0	4	29	3	0	0	0	0	45
CCn1c(-c2ccncc2)nc2cnccc21 [SB-735216]	0	47	0	0	0	0	0	0	0	13	1	0	0	3	3	0	19	0	0	0
Clc1cccc(-c2nc(Nc3ccncc3)c3ccccc3n2)c1 [GW873004]	0	0	37	16	0	0	0	0	0	0	12	4	0	0	0	0	0	0	0	0
Cc1ccc(O)cc1Nc1cc(C(F)(F)F)nc2ccc(-c3ccncc3)cc12 [GW630823]	21	10	0	21	20	7	0	2	0	0	10	0	34	5	14	5	0	15	1	0
CCc1nc(-c2cccc(C)c2)c(-c2ccnc(NC(=O)c3ccccc3)c2)s1	0	0	2	0	3	0	24	7	1	0	0	0	17	10	0	0	14	49	0	29
OCCOCCn1ccc2ncnc(Nc3ccc(Oc4cccc(Cl)c4)c(Cl)c3)c21	0	0	18	0	0	0	0	0	6	0	0	13	0	10	0	26	0	0	0	0
CCCc1ccc(S(=O)(=O)NC2CCN(c3ccnc(Nc4ccc(OC)cc4)n3)C2)cc1 (stereo not drawn) [GSK1379737]	11	9	100	0	0	0	0	0	0	0	51	0	5	0	0	0	0	0	0	0
Cl.Cl.c1ccc(-c2cc3ccncc3cc2OC2CCNCC2)cc1 [GSK1122999]	15	31	47	0	0	2	2	12	13	0	42	0	34	12	2	0	7	0	4	26
CS(=O)(=O)CCNCc1ccc(-c2ccc3ncnc(Nc4ccc(OCc5ccccc5)c(Cl)c4)c3c2)o1.Cl [GW574783]	0	0	7	0	0	0	0	0	0	0	14	17	0	0	13	0	38	0	0	0
